Test results published in PMC4336329 (PLoS ONE, 2015).
About 14,000 (4.5%) of roughly 310,000 compounds showed an effect of 50% or more. Effects have a minus sign here. The sample as a whole holds a higher share of strong results than the screen did.

target: human ether-à-go-go-related gene (hERG) potassium channel (human, UniProt Q12809); assay: primary screen, population patch clamp on CHO cells stably expressing hERG; higher = less effect of the substance
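Further: peak tail current of the secondary pulse compared with the same well before compound.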

Sequence of human ether-à-go-go-related gene (hERG) potassium channel (Q12809 whole entry, looked up): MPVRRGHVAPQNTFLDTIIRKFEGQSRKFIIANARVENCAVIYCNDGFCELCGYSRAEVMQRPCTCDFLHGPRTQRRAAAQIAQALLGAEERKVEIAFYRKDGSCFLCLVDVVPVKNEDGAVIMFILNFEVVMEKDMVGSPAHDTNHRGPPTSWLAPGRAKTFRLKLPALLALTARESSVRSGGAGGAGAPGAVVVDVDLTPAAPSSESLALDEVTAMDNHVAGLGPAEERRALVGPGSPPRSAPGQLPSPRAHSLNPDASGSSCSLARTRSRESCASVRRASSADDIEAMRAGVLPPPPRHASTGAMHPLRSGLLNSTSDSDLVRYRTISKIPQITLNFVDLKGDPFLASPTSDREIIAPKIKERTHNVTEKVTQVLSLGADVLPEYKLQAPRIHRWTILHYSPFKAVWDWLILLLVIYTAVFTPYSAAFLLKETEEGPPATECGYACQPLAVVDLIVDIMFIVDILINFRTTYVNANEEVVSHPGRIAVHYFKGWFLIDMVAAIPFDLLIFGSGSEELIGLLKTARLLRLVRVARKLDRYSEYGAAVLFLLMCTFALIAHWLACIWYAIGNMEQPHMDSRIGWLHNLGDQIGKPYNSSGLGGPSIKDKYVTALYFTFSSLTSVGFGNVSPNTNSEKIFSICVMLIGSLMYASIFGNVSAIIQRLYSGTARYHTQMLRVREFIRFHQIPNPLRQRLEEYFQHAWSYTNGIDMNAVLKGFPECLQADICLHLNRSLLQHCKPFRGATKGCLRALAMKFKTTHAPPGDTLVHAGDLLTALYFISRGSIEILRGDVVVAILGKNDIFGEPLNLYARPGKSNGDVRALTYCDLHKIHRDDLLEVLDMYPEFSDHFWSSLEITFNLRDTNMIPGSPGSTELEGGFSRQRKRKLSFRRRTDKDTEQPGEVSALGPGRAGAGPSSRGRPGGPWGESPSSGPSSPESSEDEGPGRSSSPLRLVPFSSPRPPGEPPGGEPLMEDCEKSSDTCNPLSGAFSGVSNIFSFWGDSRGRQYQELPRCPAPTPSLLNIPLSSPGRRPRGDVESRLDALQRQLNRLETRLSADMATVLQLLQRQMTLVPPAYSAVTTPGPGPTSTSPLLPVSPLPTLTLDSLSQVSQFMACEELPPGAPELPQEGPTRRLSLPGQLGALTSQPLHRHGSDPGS

SMILES | hERG current change (%, negative = inhibition) at 10uM [%]
CCS(=O)(=O)c1nc(S(=O)(=O)c2ccc(Cl)cc2)c(N2CCC3(CC2)OCCO3)s1 | -51.5
CC(C)=CCN1CCN(Cc2nc(C(C)C)cs2)CC1CCO (stereo not drawn) | -12.9
Cc1ccc(C(C)C)c(OCc2nn(CC(=O)c3ccc(Cl)cc3)c3[n+]2CCCCC3)c1.[Br-] | -73.3
O=C(COc1ccc(Cl)cc1)NC1CCSC1=O (stereo not drawn) | -16.8
COc1ccc(C(=O)NNC(=O)C(=O)N2CCCCC2)cc1OC | 59.5
COc1cc(S(=O)(=O)N2CCCCC2)ccc1NC(=O)c1ccncc1 | -30.8
O=c1c2ccccc2nc2c3ccccc3c(NCc3ccccn3)nn12 | -13.5
CCOC(=O)C1CCN(Cc2ccc(C(=O)OC)cc2)CC1 | -14.6
CCOc1ccc(C(=O)NC(=S)Nc2ccccn2)cc1[N+](=O)[O-] | -2.48
Cn1cnc2cc(NC(=O)c3ccc(Cl)cc3)ccc21 | -18.9
CC1CCCN(C(=O)CCc2nnc(-c3ccc4c(c3)OCO4)o2)C1 (stereo not drawn) | -4.43
CCOC(=O)c1cnc2ccccc2c1Nc1cc(C(=O)O)ccc1C | 14.9
Cc1nnc(SCCN2CCOCC2)n1-c1cccc(Cl)c1.O=C(O)C(=O)O | -4.95
CCOC(=O)c1cc2sc(C)cc2n1CC(=O)N1CCOCC1 | 7.06
CC(NC(=O)NC1CCCCC1)c1ccccc1 (stereo not drawn) | -3.12
O=C(Nc1ccccc1N1CCOCC1)c1cccc([N+](=O)[O-])c1 | -17.7
CC1(C)C2CCC13CS(=O)(=O)N[C@@H]3C2 (stereo partly drawn) | 20.5
NC(=O)CSc1nnc(-c2ccccc2Br)n1-c1cccc(C(F)(F)F)c1 | -11.9
CCc1cccc(NC(=O)c2cccc(S(=O)(=O)N3CCN(C)CC3)c2)c1 | -53.9

SMILES | hERG current change (%, negative = inhibition) at 10uM [%]
CCN(c1ccccc1)S(=O)(=O)c1ccc(Oc2ccc(C(C)=O)cc2OC)nc1 | -26.2
CC(C)Oc1ccc(S(=O)(=O)N2CCCCC2)cc1NC(=O)CN1C(=O)NC2(CCCC2)C1=O | -2.87
Cc1ccc(C(=O)n2nnc3ccccc32)cc1 | 7.37
O=C(/C=C/c1ccccc1)NC(=S)N1C[C@H]2C[C@H](C1)c1cccc(=O)n1C2 | -15
CN1CCN(C(=O)/C=C/c2ccc(Cl)cc2)CC1 | -44.8
CCn1c(=O)c2c(nc3n2CC(C)CN3CCc2ccccc2)n(C)c1=O (stereo not drawn) | -72.6
O=C(NCCCN1CCCC1)c1ccc(CSCc2cccc(Cl)c2)o1 | -61.8
O=C(C[n+]1cc(Br)cc2ccccc21)c1ccc(F)cc1.[Br-] | -41.6
N#C/C(=C\c1cn(-c2ccccc2)nc1-c1cccnc1)c1nnc2n1CCCCC2 | -63.2
O=C(CCC(=O)N1CCOc2ccccc21)NCCc1ccccc1 | -6
Cc1cccc(N2CCN(CC(O)COc3ccccc3Cl)CC2)c1 (stereo not drawn) | -56
COc1ccc(C)cc1NC(=O)C1CCCCC1C(=O)O (stereo not drawn) | 14.7
COc1ccc(CC2(CO)CCN(S(=O)(=O)c3sccc3C)CC2)cc1 | -20.9
COc1ccccc1CN1CCN(C(=O)c2cccc3ccccc23)CC1 | 3.48
COC(=O)c1cc(C)sc1NC(=O)CN1CCN(C(=O)c2ccco2)CC1 | -30
Nc1cc(C(=O)OCC(=O)c2ccc(CC(=O)N3CCOCC3)s2)ccc1Cl | -27.8
Cc1c(C)c2ccc(OCC(=O)N3CCN(c4ccc(F)cc4)CC3)c(C)c2oc1=O | 2.26
CC(C)C(=O)Nc1cccc(NC(=O)c2cccc(Br)c2)c1 | -52.1
COC(=O)C1=C(c2ccccc2OCc2ccccc2)C[C@@H]2CC[C@H]1N2C(=O)NCc1ccc(N(C)C)cc1 | 10.9

SMILES | hERG current change (%, negative = inhibition) at 10uM [%]
COc1ccc(CN2CCN(C3CCC3)CC2CCO)c(C)c1C (stereo not drawn) | 0.432
CCc1nc(C)ccc1OCC(=O)NCCCN(C)C.O=C(O)C(=O)O | 4.48
Cc1cccc(C(=O)NC2CC3CCCC(C2)N3Cc2ccccc2)c1 (stereo not drawn) | -40.9
C=CCn1c(=N)c(C(=O)NCCCOC)cc2c(=O)n3cc(C)ccc3nc21 | -57.3
O=c1[nH]cnc2c1nc(SCc1ccccc1)n2C1OC(CO)C(O)C1O (stereo not drawn) | -2.32
O=C(c1ccc([N+](=O)[O-])cc1)N1CCSC1c1ccccc1Cl (stereo not drawn) | 7.77
CCOc1ccccc1C(=O)N1CCC(C(=O)c2ccc(F)cc2)CC1 | -25.2
COc1cccc(N2CC(C(=O)Nc3nnc(SCC(=O)N4CCOCC4)s3)CC2=O)c1 (stereo not drawn) | 18.1
COc1ccc(Cl)cc1C(=O)NC(=S)Nc1ccccc1N1CCOCC1 | 10.2
NC(=O)Cn1c(=O)n(CCc2ccccc2)c(=O)c2c3c(sc21)CCCC3 | -15
O=C(CCC1N=C2c3ccccc3N=C(SCc3cccc(Cl)c3)N2C1=O)NCc1ccco1 (stereo not drawn) | -42.2
COc1ccc2oc(C(=O)NCCC(C)C)c(C)c2c1 | -0.78
CCS(=O)(=O)n1nc(-c2ccc(OC)cc2)nc1N | 11.6
CC(C)=CC(=O)OCC(=O)Nc1cc([N+](=O)[O-])ccc1F | 0.461
CC(C)(C(N)=O)N1CCN(c2ncc(C(F)(F)F)cc2Cl)CC1 | -42.4
O=c1c(Br)c(N2CCCCC2)cnn1-c1ccccc1 | -16.5
CCO[C@@H]1OC(C(=O)O)=C[C@H](c2coc3ccccc3c2=O)[C@H]1CCCO | 18.9
CN(C)CC/C=C1\c2cc(F)ccc2CSc2ccccc21.O=C(O)/C=C\C(=O)O | -35.4
O=C(NCC(c1cccs1)N1CCOCC1)c1cc(S(=O)(=O)N2CCOCC2)c(Cl)cc1Cl (stereo not drawn) | -9.54
